Data on 15 molecules can be found in PubChem BioAssay AID2665 (Vanderbilt High Throughput Screening Facility, 2010).

Calls of active or inactive are those of the source. How the calls were made is not given here.

For assay [1], the target named is Muscarinic acetylcholine receptor M1 (Rattus norvegicus) (UniProt P08482). Description: M5 positive allosteric modulators, analog testing, SAR follow-up, CHO cells, calcium, ACh EC10, single 30 µM (AID 2665).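 Further: 100% = response to a maximal acetylcholine concentration.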 The following applies: rat M1 potentiation, CHO calcium; at 30 µM; stronger effect = higher value.
For assay [2], the target named is Muscarinic acetylcholine receptor M5 (Homo sapiens) (UniProt P08912). The assay is described as above. Conditions: CHO hM5 calcium flux, ACh EC10 potentiation; at 30 µM; stronger effect = higher value.
Chain of Muscarinic acetylcholine receptor M5 (Homo sapiens) (P08912 whole entry, looked up): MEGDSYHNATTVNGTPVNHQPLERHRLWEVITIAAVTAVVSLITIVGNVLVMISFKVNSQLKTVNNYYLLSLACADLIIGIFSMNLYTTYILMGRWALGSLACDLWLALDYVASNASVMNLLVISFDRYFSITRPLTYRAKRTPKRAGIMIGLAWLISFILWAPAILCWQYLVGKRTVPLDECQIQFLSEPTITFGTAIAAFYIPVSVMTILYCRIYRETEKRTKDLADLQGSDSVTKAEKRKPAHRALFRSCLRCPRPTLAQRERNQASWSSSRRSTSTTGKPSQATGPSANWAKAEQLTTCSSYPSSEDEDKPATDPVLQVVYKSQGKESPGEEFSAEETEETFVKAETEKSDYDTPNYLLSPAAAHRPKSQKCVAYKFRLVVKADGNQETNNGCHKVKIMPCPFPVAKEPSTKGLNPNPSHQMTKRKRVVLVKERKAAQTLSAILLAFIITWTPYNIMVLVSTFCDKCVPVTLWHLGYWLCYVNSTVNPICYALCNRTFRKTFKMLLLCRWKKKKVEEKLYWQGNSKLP

As to `COc1cccc(CN2C(=O)C(=O)c3cc(F)ccc32)c1`, the % ACh max response in assay [1] is 32.3%; in assay [2] it was 41.6% (active).

Turning to `O=C1C(=O)N(Cc2ccc(Br)cc2F)c2ccc(F)cc21`, the % ACh max response in assay [1] was 70.5%; in assay [2], 64% (active).

Regarding `O=C1C(=O)N(Cc2ccccc2C(F)(F)F)c2ccccc21`, the % ACh max response was 37.9% in assay [1] and 40.2% (active) in assay [2].

As to `O=C1C(=O)N(Cc2ccc(Br)cc2)c2c(Cl)cccc21`, the figures for the % ACh max response in assay [1] and in assay [2] were 29.9% and 44.3% (active), respectively.

Consider `COc1cccc(CN2C(=O)C(=O)c3cccc(F)c32)c1`, for which the % ACh max response was 51.1% in assay [1] and 52% (active) in assay [2].

`O=C1C(=O)N(Cc2ccc(Br)cc2)c2ccc(Cl)cc21`: the % ACh max response is 26.1% in assay [1] and 32% (inactive) in assay [2].

Regarding `CCCOc1ccc(-c2ccc(CN3C(=O)C(=O)c4ccccc43)cc2)cc1`, the figures for the % ACh max response in assay [1] and in assay [2] were 24.2% and 48.6% (active), respectively.

On to `O=C1C(=O)N(Cc2ccc(F)cc2F)c2c(Cl)ccc(Cl)c21`, for which the % ACh max response was 17.2% in assay [1] and 19.1% (inactive) in assay [2].

For the molecule `COc1ccc(CN2C(=O)C(=O)c3cccc(F)c32)cc1`, the values for the % ACh max response in assay [1] and in assay [2] were 54.6% and 44.4% (active), respectively.

With `O=C1C(=O)N(Cc2ccccc2Cl)c2ccc(OC(F)(F)F)cc21`, the results for the % ACh max response in assay [1] and in assay [2] were 12.3% and 51.9% (active), respectively.

For `O=C1C(=O)N(Cc2ccc(-c3ccc(Cl)nc3)cc2)c2ccccc21`, the % ACh max response in assay [1] is 37.1%; in assay [2], 47.8% (active).

`O=C1C(=O)N(Cc2ccc(F)cc2F)c2c(Cl)cccc21`: the figures for the % ACh max response in assay [1] and in assay [2] were 64.6% and 61.6% (active), respectively.

Consider `COc1cccc(CN2C(=O)C(=O)c3cc(OC(F)(F)F)ccc32)c1`, for which the % ACh max response is 28.6% in assay [1] and 70.1% (active) in assay [2].

Regarding `O=C1C(=O)N(Cc2ccccc2Cl)c2c(Cl)ccc(Cl)c21`, the % ACh max response in assay [1] is 13.1%; in assay [2], 18.9% (inactive).

In the case of `O=C1C(=O)N(Cc2ccccc2F)c2c(F)cccc21`, the results for the % ACh max response in assay [1] and in assay [2] were 42.7% and 42.4% (active), respectively.
